Test results from PubChem BioAssay AID1159580 (chemical genetic matrix, 2015).
Several values for one entry are separate records, joined by “and”; a condition that tells them apart may be missing. Equal entries are not always repeated. The whole screen tested about 5,500 compounds, of which about 2,000 (36%) were called active. About 18% were inconclusive and are not listed. Cut-off read from the data, not from the text of the source: active = normalized growth mostly below about 0.91 (no sharp cut-off); inconclusive = no clear call, values can overlap the other calls; inactive = mostly above about 0.92. Some of the results follow.

Assay: chemical genetic growth profiling, strain panel (AID 1159580);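 note: tested at 20 µM; growth read once vehicle control cultures reached saturation at 30 °C; 1 = growth at the plate median or of vehicle wells; lower values mean less growth of the strain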
Details: growth OD

Measured: normalized growth

CC(C[N+](C)(C)C)OC(N)=O (centres undefined)
inactive: S. cerevisiae deletion strains, locus YJR066W, strain TOR1, stronger effect = lower value 0.993 | S. cerevisiae deletion strains, locus YKL009W, strain mrt4, stronger effect = lower value 0.934 | S. cerevisiae deletion strains, locus YKL068W, stronger effect = lower value 0.991 | S. cerevisiae deletion strains, locus YKL085W, strain MDH1 (second series), stronger effect = lower value 0.996 | S. cerevisiae deletion strains, locus YKL085W, strain MDH1, stronger effect = lower value 0.996 | S. cerevisiae deletion strains, locus YKL160W, strain elf1, stronger effect = lower value 1.01 | S. cerevisiae deletion strains, locus YKL190W, strain CNB1, stronger effect = lower value 1 | S. cerevisiae deletion strains, locus YKR001C, strain vps1, stronger effect = lower value 0.96 | S. cerevisiae deletion strains, locus YKR026C, strain gcn3, stronger effect = lower value 1.02 | S. cerevisiae deletion strains, locus YKR091W, strain srl3, stronger effect = lower value 1.02 | S. cerevisiae deletion strains, locus YLL001W, strain dnm1, stronger effect = lower value 1.03 | S. cerevisiae deletion strains, locus YLL026W, stronger effect = lower value 1.01 | S. cerevisiae deletion strains, locus YLL041C, strain sdh2, stronger effect = lower value 1.04 | S. cerevisiae deletion strains, locus YLR027C, strain aat2, stronger effect = lower value 1.03 | S. cerevisiae deletion strains, locus YLR039C, strain RIC1, stronger effect = lower value 0.952 | S. cerevisiae deletion strains, locus YLR058C, strain SHM2, stronger effect = lower value 0.991 | S. cerevisiae deletion strains, locus YLR102C, strain apc9, stronger effect = lower value 0.983 | S. cerevisiae deletion strains, locus YLR113W, strain HOG1, stronger effect = lower value 0.957 | S. cerevisiae deletion strains, locus YLR221C, strain rsa3, stronger effect = lower value 1.04 | S. cerevisiae deletion strains, locus YLR258W, strain gsy2, stronger effect = lower value 1.04 | S. cerevisiae deletion strains, locus YLR262C, strain YPT6 (second series), stronger effect = lower value 1.02 | S. cerevisiae deletion strains, locus YLR262C, strain YPT6, stronger effect = lower value 0.939 | S. cerevisiae deletion strains, locus YLR268W, strain sec22, stronger effect = lower value 0.973 | S. cerevisiae deletion strains, locus YLR320W, strain mms22, stronger effect = lower value 1.03 | S. cerevisiae deletion strains, locus YLR330W, strain CHS5, stronger effect = lower value 0.994 | S. cerevisiae deletion strains, locus YLR342W, strain FKS1 (second series), stronger effect = lower value 1.06 | S. cerevisiae deletion strains, locus YLR342W, strain FKS1, stronger effect = lower value 1.02 | S. cerevisiae deletion strains, locus YLR357W, strain rsc2, stronger effect = lower value 1.02 | S. cerevisiae deletion strains, locus YLR370C, strain arc18, stronger effect = lower value 1.03 | S. cerevisiae deletion strains, locus YLR371W, strain rom2, stronger effect = lower value 0.976 | S. cerevisiae deletion strains, locus YLR384C, strain iki3, stronger effect = lower value 1.03 | S. cerevisiae deletion strains, locus YLR418C, strain cdc73, stronger effect = lower value 0.953 | S. cerevisiae deletion strains, locus YML016C, strain PPZ1, stronger effect = lower value 0.995 | S. cerevisiae deletion strains, locus YML032C, strain rad52, stronger effect = lower value 0.983 | S. cerevisiae deletion strains, locus YML120C, strain ndi1, stronger effect = lower value 1.03 | S. cerevisiae deletion strains, locus YML124C, strain tub3, stronger effect = lower value 0.986 | S. cerevisiae deletion strains, locus YMR058W, strain fet3, stronger effect = lower value 1.03 | S. cerevisiae deletion strains, locus YMR078C, strain ctf18, stronger effect = lower value 0.97 | S. cerevisiae deletion strains, locus YMR125W, strain sto1, stronger effect = lower value 1.05 | S. cerevisiae deletion strains, locus YMR129W, stronger effect = lower value 1.03 | S. cerevisiae deletion strains, locus YMR205C, strain PFK2, stronger effect = lower value 0.998 | S. cerevisiae deletion strains, locus YMR223W, strain ubp8, stronger effect = lower value 0.987 | S. cerevisiae deletion strains, locus YMR231W, strain pep5, stronger effect = lower value 1.02 | S. cerevisiae deletion strains, locus YMR307W, strain GAS1, stronger effect = lower value 1.09 | S. cerevisiae deletion strains, locus YNL067W, strain RPL9B, stronger effect = lower value 0.98 | S. cerevisiae deletion strains, locus YNL071W, strain lat1, stronger effect = lower value 1.01 | S. cerevisiae deletion strains, locus YNL128W, strain TEP1, stronger effect = lower value 0.975 and 0.99 | S. cerevisiae deletion strains, locus YNL153C, strain GIM3, stronger effect = lower value 0.995 | S. cerevisiae deletion strains, locus YNL175C, strain NOP13, stronger effect = lower value 0.997 | S. cerevisiae deletion strains, locus YNL183C, strain NPR1, stronger effect = lower value 0.96 | S. cerevisiae deletion strains, locus YNL197C, strain WHI3, stronger effect = lower value 1 | S. cerevisiae deletion strains, locus YNL209W, strain ssb2, stronger effect = lower value 1.03 | S. cerevisiae deletion strains, locus YNL224C, strain SQS1, stronger effect = lower value 0.995 | S. cerevisiae deletion strains, locus YNL233W, strain BNI4, stronger effect = lower value 0.999 | S. cerevisiae deletion strains, locus YNL248C, strain rpa49, stronger effect = lower value 1.01 | S. cerevisiae deletion strains, locus YNL250W, strain rad50, stronger effect = lower value 1 | S. cerevisiae deletion strains, locus YNL271C, strain bni1, stronger effect = lower value 0.973 | S. cerevisiae deletion strains, locus YNL298W, strain CLA4, stronger effect = lower value 0.976 | S. cerevisiae deletion strains, locus YNL307C, strain MCK1, stronger effect = lower value 0.97 | S. cerevisiae deletion strains, locus YNL322C, strain KRE1 (second series), stronger effect = lower value 1.01 | S. cerevisiae deletion strains, locus YNL322C, strain KRE1, stronger effect = lower value 0.992 | S. cerevisiae deletion strains, locus YNR049C, strain mso1, stronger effect = lower value 1.01 | S. cerevisiae deletion strains, locus YNR052C, strain pop2, stronger effect = lower value 0.982 | S. cerevisiae deletion strains, locus YOL006C, strain TOP1, stronger effect = lower value 1.02 | S. cerevisiae deletion strains, locus YOL012C, strain htz1 0.744 | S. cerevisiae deletion strains, locus YOL147C, strain pex11, stronger effect = lower value 0.987 | S. cerevisiae deletion strains, locus YOR001W, strain rrp6, stronger effect = lower value 1.03 | S. cerevisiae deletion strains, locus YOR061W, strain CKA2, stronger effect = lower value 0.99 | S. cerevisiae deletion strains, locus YOR069W, strain VPS5, stronger effect = lower value 0.987 | S. cerevisiae deletion strains, locus YOR070C, strain gyp1, stronger effect = lower value 1.03 | S. cerevisiae deletion strains, locus YOR080W, strain dia2, stronger effect = lower value 1.04 | S. cerevisiae deletion strains, locus YOR083W, strain WHI5 (second series), stronger effect = lower value 0.996 | S. cerevisiae deletion strains, locus YOR083W, strain WHI5, stronger effect = lower value 0.976 | S. cerevisiae deletion strains, locus YOR106W, strain vam3, stronger effect = lower value 1.05 | S. cerevisiae deletion strains, locus YOR136W, strain idh2, stronger effect = lower value 0.968 | S. cerevisiae deletion strains, locus YOR144C, strain elg1, stronger effect = lower value 0.985 | S. cerevisiae deletion strains, locus YOR184W, strain ser1, stronger effect = lower value 0.976 | S. cerevisiae deletion strains, locus YOR231W, strain MKK1, stronger effect = lower value 0.979 | S. cerevisiae deletion strains, locus YOR265W, strain rbl2, stronger effect = lower value 1.02 | S. cerevisiae deletion strains, locus YOR270C, strain vph1, stronger effect = lower value 1.05 | S. cerevisiae deletion strains, locus YOR290C, strain snf2, stronger effect = lower value 1.02 | S. cerevisiae deletion strains, locus YOR316C, strain cot1, stronger effect = lower value 0.977 | S. cerevisiae deletion strains, locus YPL051W, strain arl3, stronger effect = lower value 1.02 | S. cerevisiae deletion strains, locus YPL055C, strain LGE1, stronger effect = lower value 0.998 | S. cerevisiae deletion strains, locus YPL078C, strain atp4, stronger effect = lower value 1.02 | S. cerevisiae deletion strains, locus YPL106C, strain sse1, stronger effect = lower value 1.06 | S. cerevisiae deletion strains, locus YPL240C, strain hsp82, stronger effect = lower value 1.02 | S. cerevisiae deletion strains, locus YPL256C, strain CLN2, stronger effect = lower value 0.976 | S. cerevisiae deletion strains, locus YPR119W, strain clb2, stronger effect = lower value 0.985 | S. cerevisiae deletion strains, locus YPR141C, strain kar3, stronger effect = lower value 0.986 | S. cerevisiae deletion strains, locus YPR163C, strain tif3, stronger effect = lower value 0.979 | S. cerevisiae deletion strains, locus YPR167C, strain met16, stronger effect = lower value 0.98 | S. cerevisiae deletion strains, strain wtn01, stronger effect = lower value 1 | S. cerevisiae strains, strain wild type, stronger effect = lower value 0.994
